This is a sample that favours compounds with a hit; in the whole collection about 3.4% have one here.
FXN GAA850 act: increases GAA850 frataxin promoter reporter activity | HEK293 lucGAA850 FXN promoter luciferase reporter, 24 h; percent of 10 µM SAHA response | activation, % at 6 µM | 360,000 compounds, 0.56% hits;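 active = activation above the average of all compounds screened plus 3 SD, cutoff fixed separately per campaign, cut at about 7.5% in these data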;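 note: 0% = DMSO wells and 100% = 10 µM SAHA wells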
Gli-Sufu block: antagonists of Gli-Sufu signaling. 340,000 compounds, 0.74% hits. Sufu-KO-LIGHT fibroblasts, Gli luciferase reporter luminescence. inhibition, % at 5 µM;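 active = inhibition above about 55%, limit read from the data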;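 note: 0% = DMSO-treated cells and 100% = wells with medium but no cells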
SMARCA2 activ: activators of SMARCA2 function | MG213 cells, MMTV-luciferase reporter, dexamethasone, overnight | activation, % at 9.1 µM | 370,000 compounds, 1% hits; in the data active = activation above about 7.8%;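 note: 0% = vehicle wells and 100% = reference activator wells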
GalR3 antagonist: antagonists of human GalR3. O60755. HEK293 GalR3-CNG cAMP membrane potential fluorescence; galR3 body fused to GalR1 C-terminus. inhibition, % at 3 µM. 360,000 compounds, 0.44% hits;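 active = inhibition above the screen-wide average plus 3 SD, cut at about 13% in these data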;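 note: forskolin and galanin both at EC90 stimulate the cells; cAMP rise reported by CNG channel membrane potential dye signal; 0% = forskolin plus galanin with DMSO and 100% = forskolin alone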
Target sequence (O60755 1-299 limits assumed): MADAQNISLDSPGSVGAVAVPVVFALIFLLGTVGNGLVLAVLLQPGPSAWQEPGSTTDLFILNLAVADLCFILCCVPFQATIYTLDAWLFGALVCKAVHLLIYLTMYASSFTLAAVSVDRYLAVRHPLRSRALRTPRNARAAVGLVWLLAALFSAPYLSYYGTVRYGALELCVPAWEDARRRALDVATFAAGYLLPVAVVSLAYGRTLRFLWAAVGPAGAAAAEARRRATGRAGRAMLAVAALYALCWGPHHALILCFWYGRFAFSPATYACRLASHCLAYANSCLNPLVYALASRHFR
COUP-TFII inh: NR2F2 (human) inhibition, primary screen; 370,000 compounds, 0.7% hits; inhibition, % at 8.6 µM; AID 686940; HEK293T NGFI-A luciferase reporter, luminescence; P24468;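 active = inhibition above a per-plate cutoff, mean inhibition of test wells between control levels plus 3 SD, cut at about 38% in these data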;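 note: cells cotransfected with COUP-TFII expression vector driving the NGFI-A reporter; 0% = median of COUP-TF2 test wells and 100% = reporter-only cells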
Target sequence (P24468 whole entry, looked up): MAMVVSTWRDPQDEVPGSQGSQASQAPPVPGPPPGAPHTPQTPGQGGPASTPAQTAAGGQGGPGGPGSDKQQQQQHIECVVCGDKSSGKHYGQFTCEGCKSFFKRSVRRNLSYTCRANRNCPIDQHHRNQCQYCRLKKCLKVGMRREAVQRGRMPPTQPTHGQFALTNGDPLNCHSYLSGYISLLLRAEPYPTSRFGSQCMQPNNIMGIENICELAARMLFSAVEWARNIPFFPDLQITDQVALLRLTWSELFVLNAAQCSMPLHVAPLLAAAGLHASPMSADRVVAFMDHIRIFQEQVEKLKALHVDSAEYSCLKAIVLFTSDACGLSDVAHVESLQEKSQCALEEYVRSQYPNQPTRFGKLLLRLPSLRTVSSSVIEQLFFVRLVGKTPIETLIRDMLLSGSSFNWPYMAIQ
H9c2 protect: modulators protecting cardiomyocytes from myocardial damage | H9c2 cardiomyocytes, H2O2 injury protection, ATPLite, 2 h | AID 588492 | 360,000 compounds, 0.63% hits | protection from H2O2 cell death, % at 20 µM;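 active = compounds giving at least 50% protection of heart cells from peroxide-induced death in the single-dose screen, raw or plate-pattern-corrected value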;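 note: 0% = DMSO wells with peroxide and 100% = DMSO wells without peroxide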
GalR3 antag conf: GalR3 (human) antagonism, confirmation; 1,600 compounds, 59% hits; HEK293 GalR3 CNG cAMP biosensor, membrane potential fluorescence; galR3 fused to GalR1 carboxy tail; challenged with forskolin and galanin at EC90; inhibition, % at 3 µM; shares compounds with GalR3 antagonist;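 active = inhibition above the primary screen's cutoff, the mean inhibition of all screened compounds plus 3 SD, cut at about 13% in these data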;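 note: 0% = forskolin plus galanin and 100% = forskolin alone with DMSO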
CNG parental: counter-screen for GalR3 antagonists: nonspecific agonists in parental HEK-CNG cells. HEK293-CNG parental cells, cAMP membrane potential fluorescence; normalised: DMSO wells 0%, forskolin wells 100%. AID 652268. shares compounds with GalR3 antagonist. 1,600 compounds, 10% hits. activation, % at 3 µM; in the data active = activation above about 1.3%
An asterisk follows results filed as active; . = no result shown.

SMILES	FXN GAA850 act	Gli-Sufu block	SMARCA2 activ	GalR3 antagonist	COUP-TFII inh	H9c2 protect	GalR3 antag conf	CNG parental
CCN(CC)S(=O)(=O)c1cccc(NC(=O)COC(=O)c2n[nH]c(=O)c3ccccc23)c1	1.6	5.8	1.2	14.9*	-3.6	-10.1	50.5*	-1.3
O=C(Nc1ccc(CN2CCOCC2)cc1)c1ccc(Cl)cc1	1.7	.	1.1	-5.1	-13.3	1.9	.	.
CCCc1ccc(C(=O)NC(=O)c2ccccc2O)cc1	0.4	-21.1	-1.8	13.3*	-18.6	-16.4	48.6*	-0.7
CCOc1ccc(CO/N=C/c2c(C)[nH]c(=O)[nH]c2=O)cc1	4.3	-9.2	-4.2	22.4*	-2.7	-7.3	21.1*	0.3
COc1ccc(O)c(C(=O)c2cnc3nc4ccccc4n3c2)c1	-0.1	.	0.5	22.0*	15.7	60.6*	17.6*	0.9
Cc1nc(N2CCN(Cc3ccccc3)CC2)nc2c1C(=O)CC(C)C2 (centres undefined)	0.2	-8.6	-4.4	-1.7	13.6	-0.1	.	.
Cc1ccc(-c2nn3cnnc3c3ccccc23)cc1C	3.8	5.7	-3.9	-1.6	1.6	-4.7	.	.
O=C(CSc1cccc[n+]1[O-])Nc1cc([N+](=O)[O-])ccc1Cl	1.0	-2.7	0.9	-1.2	13.8	0.3	.	.
CCC(=O)Nc1ccc(NC(=O)c2ccco2)c(OC)c1	3.6	-34.4	2.0	-3.2	-19.0	-6.2	.	.
COC(=O)C1=C(C)N(Cc2ccc(C(F)(F)F)cc2)C(=NCc2ccc(OC)cc2)NC1c1ccccc1C(F)(F)F (centres undefined)	.	.	0.3	4.2	20.8	.	.	.
O=C(C1CCC1)N1CCc2cc(S(=O)(=O)N3CCCC3)ccc21	.	.	-1.5	.	-5.9	.	.	.
Clc1ccc(-c2csc3ncnc(NCCN4CCOCC4)c23)cc1	-2.0	3.9	-1.4	-5.1	31.1	5.1	.	.
O=C(c1ccccc1)N1CC[C@H]2[C@H](CCCN2Cc2cc(F)cc(F)c2)C1	.	.	1.1	.	8.5	.	.	.
COc1ccc(-c2ccc3oc(-c4ccc(OC)cc4)c(-c4ccc(OC)cc4)c3c2)cc1	-0.9	8.9	-0.7	-6.5	-10.4	-4.2	.	.
CN(C)S(=O)(=O)c1ccc(Cl)c(C(=O)NCCNC(=O)c2cc(S(=O)(=O)N(C)C)ccc2Cl)c1	-1.9	34.0	-2.6	12.7*	-5.1	-2.0	8.2	0.3
CCn1c(=O)[nH]c(=O)c2c(N)c(C(=O)c3ccccc3OC)sc21	6.3	0.3	-1.9	14.7*	-8.6	-4.0	-0.5	0.8
COC(=O)[C@]12CCCCC=C1N(Cc1ccc(OC)cc1)C(=O)[C@@H]2CC(=O)N1CCCCC1	.	.	-1.5	.	6.0	.	.	.
Oc1ccc(C(c2nnnn2CCc2ccccc2)N2CCN(c3nc4ccccc4s3)CC2)cc1 (centres undefined)	-0.9	8.0	-4.0	23.0*	-4.2	-9.2	1.4	-0.6
CCCCn1cnc2c(c(-c3ccccc3)c(-c3ccccc3)n2Cc2ccco2)c1=N	-1.0	3.4	1.5	-5.1	19.8	-5.4	.	.
Cc1cc(CN2CCCC(N3CCc4ccccc4C3)C2)cc(C)c1O (centres undefined)	-0.5	15.9	5.3	-4.8	-43.7	2.5	.	.
COc1ccc2ccccc2c1/C=N/NC(=O)c1cccc(Br)c1	2.3	-10.0	0.0	-3.4	7.0	-0.6	.	.
CSc1nsc2nc(=O)c(/C=C3\C(C)=Nc4ccccc43)c(N)n12	0.6	-5.3	-1.8	12.7*	-21.1	3.2	2.6	-0.1
Cc1ccc(C2C3=C(CC(C)(C)CC3=O)N=C3c4ccccc4C(=O)C32)cc1 (centres undefined)	-4.8	6.3	-4.2	15.3*	7.7	18.2	30.6*	-0.2
CCOC(=O)CSc1nnc(Cc2ccc(OC)cc2)n1-c1ccccc1	1.9	1.8	-1.5	1.6	2.9	-3.0	.	.
COc1ccc(-n2c(SCc3ccc([N+](=O)[O-])cc3)nnc2-c2ccccc2)cc1	2.0	10.8	-2.0	57.2*	10.6	3.7	63.5*	0.3
SMILES	FXN GAA850 act	Gli-Sufu block	SMARCA2 activ	GalR3 antagonist	COUP-TFII inh	H9c2 protect	GalR3 antag conf	CNG parental
Cc1c(C(=O)N2CCN(c3ccccc3)CC2)oc2c1C(=O)CC(C)(C)C2	-2.4	7.7	-2.0	6.2	12.4	8.4	.	.
Cc1ccccc1Cn1ccc(NC(=O)c2nc3ncccn3n2)n1	2.4	-3.0	2.7	3.1	-3.1	6.0	.	.
CCC[C@H]1[C@@H](NC(=O)c2cccnc2)CC[C@@]23CCCN2C(=O)CCC[C@@H]13	.	.	.	.	0.5	.	.	.
COCCn1c(C)cc(C(=O)CSc2ccc3ccccc3n2)c1C	0.2	-2.6	4.0	-0.7	-0.3	-0.9	.	.
Nc1[nH]c(C(=O)c2ccccc2)c(-c2ccccc2Br)c1C(=O)NCc1ccc(-c2ccccc2)cc1	.	.	-5.9	-6.8	6.6	.	.	.
O=C(Nc1ccccc1O)C(c1ccccc1)c1ccccc1	-3.9	23.1	-5.3	54.6*	26.3	-14.7	91.9*	-1.8
COc1ccc(-c2c3c(=O)n(C)c(=O)n(C)c3cn2-c2cc(OC)ccc2OC)cc1	0.7	-21.3	-0.4	18.1*	-9.1	7.5	20.0*	0.2
O=C1CCC[C@H]2C[C@H](NCc3cccnc3)CC[C@]23CCCN13	.	.	.	.	-19.2	.	.	.
COc1ccc(-c2csc(NC(C)=O)n2)cc1OC	1.1	-5.6	-0.4	-0.1	-9.7	5.2	.	.
C#CC(C)OC(=O)C(C)NC(=O)c1ccccc1 (centres undefined)	-0.6	-12.5	-0.7	.	-2.9	-2.0	13.9*	0.2
CCOCCCNS(=O)(=O)c1ccc(NC(=O)c2ccccc2)cc1	0.9	-19.4	-5.6	64.6*	12.6	-11.8	4.0	0.0
COc1ccc(NS(=O)(=O)c2ccc(C)c(C(=O)N3CC(C)OC(C)C3)c2)cc1 (centres undefined)	0.4	-10.3	-2.6	3.8	0.1	-4.0	.	.
COC(=O)[C@H](CCSC)NC(=O)Cn1cnc2c(OCc3ccccc3)ncnc21	2.8	30.9	-4.2	-6.8	-17.8	2.8	.	.
CC1CCCCN1CCCNC(=O)CN1C(=O)c2cccnc2Oc2ccc(Cl)cc21 (centres undefined)	0.8	2.1	-0.8	13.8*	-8.0	1.0	18.7*	0.0
COc1cccc(/C=C2\SC(=S)N(NC(=O)c3ccncc3)C2=O)c1	1.4	-0.2	-3.1	14.1*	-1.5	-14.2	-0.3	-0.1
Cc1ccc(OCC(=O)Nc2cc(S(=O)(=O)N3CCCCC3)ccc2C)c([N+](=O)[O-])n1	1.8	0.3	2.0	12.8*	20.9	-6.8	0.4	-0.2
